High-throughput results (PubChem BioAssay)
Compounds with a hit are over-represented: about 31% of the library has one in this group of screens.
CYP2C9 act: increases human cytochrome P450 2C9 activity; recombinant CYP2C9, luciferin-H conversion, luminescence; hits give high values; factor 1 = untreated enzyme, 0 = blocked; activation factor at 5 µM; actives 1.4% (n = 96,000); AID 1024;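 active = activation factor of 2 or more for CYP2C9 at a 5 µM dose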;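 also: 0 = sulfaphenazole-blocked wells and 1 = vehicle-only wells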
CYP2C19 inhib: human CYP2C19 inhibition; P33261; actives 21% (n = 96,000); CYP2C19 Supersomes, luciferin-H EGE luminescence, 30 min; inhibition, % at 5 µM;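 active = CYP2C19 inhibition above a set limit at 5 µM in the primary screen, cut at about 50% in these data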;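 also: plate controls were negative control wells for no effect and 2.5 mM tranylcypromine positive control for full effect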
Target sequence (P33261 whole entry, looked up): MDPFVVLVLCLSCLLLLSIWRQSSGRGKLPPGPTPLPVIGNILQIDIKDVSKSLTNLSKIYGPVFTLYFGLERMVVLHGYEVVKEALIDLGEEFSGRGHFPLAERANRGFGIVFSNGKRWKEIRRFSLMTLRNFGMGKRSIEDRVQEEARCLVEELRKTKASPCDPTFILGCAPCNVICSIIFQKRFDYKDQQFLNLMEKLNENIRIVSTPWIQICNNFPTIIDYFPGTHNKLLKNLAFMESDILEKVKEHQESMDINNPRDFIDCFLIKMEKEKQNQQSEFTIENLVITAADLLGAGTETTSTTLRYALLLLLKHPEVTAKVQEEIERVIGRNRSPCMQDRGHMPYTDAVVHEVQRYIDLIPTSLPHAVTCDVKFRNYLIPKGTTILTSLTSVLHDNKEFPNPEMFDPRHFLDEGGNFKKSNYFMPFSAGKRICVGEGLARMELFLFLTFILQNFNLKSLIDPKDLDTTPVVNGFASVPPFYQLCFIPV
CYP2C9 inhib: blocks human cytochrome P450 2C9. actives 20% (n = 96,000). P11712. AID 777. CYP2C9 Supersomes, luciferin-H conversion, luminescence. inhibition, % at 5 µM;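 active = blocking of liver enzyme CYP2C9 beyond about 50% at 5 µM, limit read from the data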
CYP2C19 activ: cytochrome P450 2C19 (human) activation. P33261. recombinant CYP2C19, luciferin-H EGE luminescence; hits give high values; 0 = fully inhibited enzyme, 1 = untreated enzyme. activation factor at 5 µM. 96,000 tested, under 10 active. AID 1025;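 active = activation factor of at least 2 at 5 µM in the primary screen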;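 also: 0 = wells with 2.5 mM tranylcypromine and 1 = vehicle-only wells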
Starred values were filed as active, the others as inactive.

SMILES | CYP2C9 act | CYP2C19 inhib | CYP2C9 inhib | CYP2C19 activ
Cn1c(=O)c2c(nc(NCc3ccc4c(c3)OCO4)n2Cc2ccccc2Cl)n(C)c1=O | 1 | 0.7 | 1.4 | 1
O=C(CSc1nnc(-c2csc3c2CCCC3)o1)Nc1ccccc1 | 1.1 | -9.9 | -8.5 | 1.1
Cc1cc2c(=O)n(Cc3ccco3)c(SCC(=O)c3ccc(Cl)s3)nc2s1 | 0.2 | 57.1* | 76.0* | 0.4
COc1ccc(-c2nnn(CC#N)n2)cc1OC | 0.4 | 84.2* | 61.6* | 0.2
CC(c1ccccc1)n1cc(C(=O)NCc2ccncc2)nn1 (stereo not given) | 0.2 | 30.6 | 80.7* | 0.7
CCOc1ccc(C(=O)Nc2cccc(-c3cc4ccccc4oc3=O)c2)cc1[N+](=O)[O-] | 0.3 | 81.5* | 65.2* | 0.2
Cc1cc(C)c(S(=O)(=O)N(CC(=O)NCc2cccnc2)C2CCCCC2)c(C)c1 | 0.1 | 99.2* | 94.4* | 0
O=C(OCC(=O)N1CCC(Cc2ccccc2)CC1)c1ccc[nH]c1=O | 0.9 | 0.8 | 14.4 | 1
CC(C)(C)S(=O)c1cccs1 (stereo not given) | 1 | 4.1 | 2.8 | 1
C=CCn1c(SCc2cc(=O)n3ccsc3n2)nnc1C1CCCCC1 | 1 | 87.8* | 0.6 | 0.1
CCN1C(=O)N(C)C(N(O)C(=O)NC)C1(C)C (stereo not given) | 1.1 | -10.4 | -9.7 | 1.1
O=C(O)C1C2C=CC3(CN(Cc4ccccn4)C(=O)C13)O2 (stereo not given) | 1.3 | -30.3 | -26.9 | 1.3
c1ccc2nc(-c3ccncc3)ccc2c1 | 0.6 | 67.8* | 36.0 | 0.3
O=C(Nc1ccc(Cl)c([N+](=O)[O-])c1)c1ccc(NCCCN2CCOCC2)c([N+](=O)[O-])c1 | 0.8 | 11.0 | 16.2 | 0.9
CCOC(=O)C1=C(Cc2ccc(Cl)cc2)C(=O)c2ccccc2C1=O | 0.1 | 99.5* | 94.8* | 0
COC(=O)c1cccc(NS(C)(=O)=O)c1C | 1 | 2.9 | 0.2 | 1
O=C(CSc1nc2[nH]ncc2c(=O)n1-c1ccccc1Br)NCc1ccco1 | 0.7 | 25.8 | 25.4 | 0.7
CCCCN1C(=O)C2NN=C(C(=O)OC)C2C1=O (stereo not given) | 1.1 | 44.2 | -6.2 | 0.6
CC(C)CC(=O)Nc1ccc(F)c(Cl)c1 | 0.7 | 27.6 | 30.0 | 0.7
O=C1CC(C(=O)N2CCOCC2)C2(CCCC2)O1 (stereo not given) | 1 | 10.8 | 3.9 | 0.9
CCOc1ccc(S(=O)(=O)Nc2ccc(S(=O)(=O)N3CCOCC3)cc2)cc1 | 0.4 | 22.3 | 60.1* | 0.8
CC(C)(C)NC(=O)c1ccnc(C(C)(C)C)c1 | 1 | 52.3* | -3.0 | 0.5
CC1(CCc2ccc(O)cc2)NC(=O)NC1=O (stereo not given) | 1 | 2.3 | -0.3 | 1
O=S(=O)(NCC1CCCO1)c1ccc(Oc2ccccc2)cc1 (stereo not given) | 0.2 | 95.3* | 82.7* | 0
COc1ccc(-c2cc(C(F)(F)F)n3nc(C(=O)NCc4ccco4)cc3n2)cc1OC | 0.3 | 75.9* | 69.4* | 0.2
SMILES | CYP2C9 act | CYP2C19 inhib | CYP2C9 inhib | CYP2C19 activ
COc1cc2nc(N3CCN(C(=O)C4CCCO4)CC3)nc(N)c2cc1OC (stereo not given) | 0.4 | 32.6 | 60.0* | 0.7
CCOC(=O)CCC(=O)N1CCOCCN(C(=O)CCC(=O)OCC)CCOCC1 | 0.9 | 5.4 | 9.3 | 0.9
CCOC(=O)Nc1nnc(CCc2ccccc2)s1 | 0.4 | 44.0 | 61.7* | 0.6
CCOc1c2ccc(C(=O)NCCc3cccs3)cc2nn1CC | 1.1 | -0.6 | -6.9 | 1
CC(NC(=O)c1cc2ccccc2o1)c1cccs1 (stereo not given) | 0.3 | 82.4* | 69.4* | 0.2
NC(=O)C1CCN(CCC(=O)Nc2cccc(Cl)c2)CC1 | 0.9 | 18.3 | 10.2 | 0.8
CCCC(=O)NCCc1ccc(F)cc1 | 0.9 | 30.3 | 8.7 | 0.7
O=c1[nH]c2cnccc2n1-c1ccccc1 | 1.1 | -19.1 | -8.0 | 1.2
COc1ccc(NC(=O)N2CCc3ccccc32)cc1 | 0.8 | 58.1* | 22.2 | 0.4
S=C(NCc1ccccc1)NCC1COc2ccccc2O1 (stereo not given) | 0.2 | 93.1* | 80.7* | 0.1
CCCCn1ccc(O)c(Cc2ccc(F)cc2)c1=O | 0.7 | 22.4 | 29.9 | 0.8
CS(=O)(=O)N(CC(=O)N1CCN(Cc2ccc3c(c2)OCO3)CC1)Cc1ccc(Cl)cc1 | 0.4 | 46.3 | 61.6* | 0.5
Cn1cnnc1Sc1nc2ccccc2nc1NS(=O)(=O)c1ccccc1 | 0 | 6.9 | 96.6* | 0.9
O=C(COC(=O)c1ccccc1Nc1ccccc1)c1ccccc1 | 0.4 | 29.9 | 56.9* | 0.7
C=CCn1c(NC(=O)c2ccc(Br)o2)c(S(=O)(=O)c2ccccc2)c2nc3ccccc3nc21 | 0.5 | 6.6 | 53.0* | 0.9
O=C(N1CCOCC1)C12CC3CC(C1)CC(c1ccccc1)(C3)C2 | 0.6 | 45.3 | 36.9 | 0.5
COC(=O)c1sccc1NC(=O)Cn1cnc2c1c(=O)n(C)c(=O)n2C | 0.8 | 41.4 | 16.8 | 0.6
COC(=O)C1C(=O)c2c([nH]c(C(=O)OCCOC(C)C)c2C)CC1C (stereo not given) | 0.4 | 18.4 | 59.2* | 0.8
O=C(COc1ccc(Cl)cc1)Nc1ccc(N2CCN(C(=O)c3ccco3)CC2)cc1 | 0.7 | 50.9* | 32.1 | 0.5
O=C1C2C3CCC(C3NCc3ccccc3)C2C(=O)N1Cc1ccccc1 (stereo not given) | 0.8 | 33.2 | 23.5 | 0.7
COc1cc2c(cc1OC)-c1cc(OCc3cccnc3)nc(=O)n1CC2 | 1 | 0.6 | 3.9 | 1
COc1ccccc1CNC(=O)c1nn(-c2ccc(C)cc2)c(=O)c2c1c1ccccc1n2C | 0.3 | 20.7 | 65.0* | 0.8
COc1ccccc1N1CCN(Cc2cccs2)CC1 | 0.6 | 93.5* | 35.7 | 0.1
Cc1c(C#N)c2ncn(Cc3ccccn3)c(=O)c2n1-c1ccccc1 | 1 | -5.1 | -4.7 | 1.1
O=C(Cc1ccccc1)NCC(=O)OCC(=O)c1cccs1 | 0.8 | 3.3 | 18.5 | 1
SMILES | CYP2C9 act | CYP2C19 inhib | CYP2C9 inhib | CYP2C19 activ
COc1cc(NS(=O)(=O)c2ccc(C)cc2C)cc(OC)c1OC | 0.3 | 47.6 | 67.0* | 0.5
O=C(/C=C/c1ccccc1)CC(O)(c1ccccc1)C(F)(F)F (stereo not given) | 0.5 | 64.6* | 45.3 | 0.4
CCN(CC)S(=O)(=O)c1ccc(C(=O)NCc2cccs2)cc1 | 0.5 | -8.2 | 53.2* | 1.1
COC(=O)c1[nH]c(=O)c2ccccc2c1OCc1ccccc1 | 0.9 | 20.3 | 10.4 | 0.8
CCC(C)[C@H](NC(=O)Nc1ccc(C(C)=O)cc1)C(=O)OC (stereo not given in full) | 1.1 | 4.0 | -7.1 | 1
CCOc1cc(S(=O)(=O)NCCc2ccc(OC)c(OC)c2)c(OCC)cc1-n1cnnn1 | 0.2 | 13.2 | 75.8* | 0.9
Cc1nn(Cc2ccc(C(=O)Nc3ccc(C(=O)OC(C)C)cc3)o2)c(C)c1Cl | 0.4 | 46.0 | 63.2* | 0.5
CC1CCN(CCc2nc3cc(NS(=O)(=O)c4ccc(F)cc4)ccc3n2C)CC1 | 1 | -1.6 | -2.2 | 1
COc1ccccc1-n1c(SCC(=O)N2CCc3ccccc32)nc2c(c1=O)SCC2 | 0.8 | -5.0 | 20.1 | 1.1
